Targets with a hit are over-represented here; the source holds about 7,900 in all. About 0.6% of all pairs of compound and target were hits. A number with no mark means an inactive call.
Legend:
Test in all cases: log2 fold change, soluble protein after heating vs DMSO (PISA); higher = thermal stabilisation; K562 cells, 10 uM, 30 min; active = over 0.2 and 3.5 SD of the protein, either way, in both replicates (recomputed)
[1] = compound: COC1=CC=C(C=C1)CN2C=CC3=C2C=C(C=C3)C(=O)NO
Method in brief: (§1)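 K562 cells at 2×10^6 cells/mL were treated with 10 μM compound for 30 min. Aliquots were heated for 3 min across 48°C-58°C, pooled, and extracted in PBS with 0.5% NP-40 at 4°C; soluble protein was the supernatant after 21,000xg for 90 min. Soluble protein was quantified by TMTpro 16plex LC-MS/MS with channel sums equalised, and reported as log2 fold change in thermal stability against DMSO controls, with values from duplicates.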

filanesib = compound: CON(C)C(=O)N1N=C(c2cc(F)ccc2F)S[C@@]1(CCCN)c1ccccc1 [filanesib]
Method in brief: as §1

zotarolimus = compound: CO[C@H]1C[C@@H]2CC[C@@H](C)[C@@](O)(O2)C(=O)C(=O)N2CCCC[C@H]2C(=O)O[C@H]([C@H](C)C[C@@H]2CC[C@H](n3cnnn3)[C@H](OC)C2)CC(=O)[C@H](C)/C=C(\C)[C@@H](O)[C@@H](OC)C(=O)[C@H](C)C[C@H](C)/C=C/C=C/C=C/1C [zotarolimus]
Method in brief: as §1

idasanutlin = compound: COc1cc(C(=O)O)ccc1NC(=O)[C@@H]1N[C@@H](CC(C)(C)C)[C@](C#N)(c2ccc(Cl)cc2F)[C@H]1c1cccc(Cl)c1F [idasanutlin]
Method in brief: as §1

alisertib = compound: COc1cc(Nc2ncc3c(n2)-c2ccc(Cl)cc2C(c2c(F)cccc2OC)=NC3)ccc1C(=O)O [alisertib]
Method in brief: as §1

[2] = compound: COc1cc2nc(-c3cc(F)ccc3O)nc(N[C@@H]3CNC[C@H]3C(C)(C)O)c2cc1OC
Method in brief: as §1

gefitinib = compound: COc1cc2ncnc(Nc3ccc(F)c(Cl)c3)c2cc1OCCCN1CCOCC1 [gefitinib]
Method in brief: as §1

[3] = compound: COc1cccc2cc(-c3nc([C@H]4CC[C@H](C(=O)O)CC4)n4ncnc(N)c34)[nH]c12
Method in brief: as §1

lapatinib = compound: CS(=O)(=O)CCNCc1ccc(-c2ccc3ncnc(Nc4ccc(OCc5cccc(F)c5)c(Cl)c4)c3c2)o1 [lapatinib]
Method in brief: as §1

pictilisib = compound: CS(=O)(=O)N1CCN(Cc2cc3nc(-c4cccc5[nH]ncc45)nc(N4CCOCC4)c3s2)CC1 [pictilisib]
Method in brief: as §1

UniProt O00217, sequence (O00217 whole entry, looked up): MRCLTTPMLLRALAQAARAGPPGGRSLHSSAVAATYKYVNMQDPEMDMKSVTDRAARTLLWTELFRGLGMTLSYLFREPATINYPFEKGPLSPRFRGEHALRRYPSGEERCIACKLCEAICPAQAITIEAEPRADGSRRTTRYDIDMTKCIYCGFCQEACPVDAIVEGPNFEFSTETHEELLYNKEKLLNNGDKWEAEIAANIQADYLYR
UniProt P30419, sequence (P30419 whole entry, looked up): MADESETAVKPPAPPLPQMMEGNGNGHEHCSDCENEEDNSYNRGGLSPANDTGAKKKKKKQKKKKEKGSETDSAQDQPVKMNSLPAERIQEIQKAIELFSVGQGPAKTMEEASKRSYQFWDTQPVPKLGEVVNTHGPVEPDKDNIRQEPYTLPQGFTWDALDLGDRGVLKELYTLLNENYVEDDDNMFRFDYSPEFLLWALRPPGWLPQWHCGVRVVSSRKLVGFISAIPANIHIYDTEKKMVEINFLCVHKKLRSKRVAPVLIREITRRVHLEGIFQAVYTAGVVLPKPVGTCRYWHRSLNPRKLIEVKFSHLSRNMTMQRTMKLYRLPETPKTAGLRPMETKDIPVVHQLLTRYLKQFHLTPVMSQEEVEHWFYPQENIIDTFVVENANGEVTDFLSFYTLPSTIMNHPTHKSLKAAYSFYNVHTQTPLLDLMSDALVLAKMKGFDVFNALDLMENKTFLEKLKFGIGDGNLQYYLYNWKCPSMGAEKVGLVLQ
UniProt Q9BUB5, sequence (Q9BUB5 whole entry, looked up): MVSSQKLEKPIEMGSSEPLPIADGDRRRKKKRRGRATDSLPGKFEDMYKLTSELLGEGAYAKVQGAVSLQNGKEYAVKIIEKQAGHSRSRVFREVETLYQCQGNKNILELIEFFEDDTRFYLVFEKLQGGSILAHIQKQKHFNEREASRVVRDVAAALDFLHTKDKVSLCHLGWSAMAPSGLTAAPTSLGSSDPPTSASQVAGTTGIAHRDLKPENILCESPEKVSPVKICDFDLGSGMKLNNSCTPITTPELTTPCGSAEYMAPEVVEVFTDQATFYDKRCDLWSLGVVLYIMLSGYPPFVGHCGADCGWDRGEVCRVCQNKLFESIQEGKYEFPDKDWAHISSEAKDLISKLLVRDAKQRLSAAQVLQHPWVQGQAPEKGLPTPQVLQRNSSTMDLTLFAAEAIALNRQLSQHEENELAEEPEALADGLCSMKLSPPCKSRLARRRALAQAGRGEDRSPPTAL
UniProt Q9BZF1, sequence (Q9BZF1 whole entry, looked up): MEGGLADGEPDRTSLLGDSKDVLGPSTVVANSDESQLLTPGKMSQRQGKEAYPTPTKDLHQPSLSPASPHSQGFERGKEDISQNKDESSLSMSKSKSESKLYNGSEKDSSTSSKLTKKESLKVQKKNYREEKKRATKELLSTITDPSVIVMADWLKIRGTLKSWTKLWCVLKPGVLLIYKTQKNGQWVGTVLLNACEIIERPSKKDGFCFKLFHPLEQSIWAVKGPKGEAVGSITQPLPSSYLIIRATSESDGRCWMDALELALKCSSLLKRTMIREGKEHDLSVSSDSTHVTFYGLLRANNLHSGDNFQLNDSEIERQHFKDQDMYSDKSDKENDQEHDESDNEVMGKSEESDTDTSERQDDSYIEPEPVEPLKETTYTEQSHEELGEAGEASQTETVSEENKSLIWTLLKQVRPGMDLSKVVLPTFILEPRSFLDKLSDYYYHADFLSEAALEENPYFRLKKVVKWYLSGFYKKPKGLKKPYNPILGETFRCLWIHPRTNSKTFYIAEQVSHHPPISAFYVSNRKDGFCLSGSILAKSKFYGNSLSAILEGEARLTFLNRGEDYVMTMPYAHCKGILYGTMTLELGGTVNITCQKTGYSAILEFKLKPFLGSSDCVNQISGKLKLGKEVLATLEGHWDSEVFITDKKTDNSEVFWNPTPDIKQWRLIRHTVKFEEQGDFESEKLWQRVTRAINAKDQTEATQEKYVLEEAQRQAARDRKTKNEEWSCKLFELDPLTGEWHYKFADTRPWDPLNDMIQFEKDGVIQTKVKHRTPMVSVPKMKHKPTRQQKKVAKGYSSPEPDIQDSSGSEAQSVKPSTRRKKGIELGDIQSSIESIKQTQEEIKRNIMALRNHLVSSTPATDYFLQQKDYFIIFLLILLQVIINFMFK
UniProt Q86WQ0, sequence (Q86WQ0 whole entry, looked up): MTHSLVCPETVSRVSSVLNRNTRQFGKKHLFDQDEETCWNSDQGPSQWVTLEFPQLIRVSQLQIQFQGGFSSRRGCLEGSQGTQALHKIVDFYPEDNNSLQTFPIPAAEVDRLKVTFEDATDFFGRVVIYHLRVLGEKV
UniProt Q9Y605, sequence (Q9Y605 whole entry, looked up): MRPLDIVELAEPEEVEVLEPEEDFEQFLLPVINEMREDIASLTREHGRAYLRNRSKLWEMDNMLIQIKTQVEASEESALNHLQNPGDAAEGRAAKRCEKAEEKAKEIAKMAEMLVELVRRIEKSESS
UniProt Q96IV0, sequence (Q96IV0 whole entry, looked up): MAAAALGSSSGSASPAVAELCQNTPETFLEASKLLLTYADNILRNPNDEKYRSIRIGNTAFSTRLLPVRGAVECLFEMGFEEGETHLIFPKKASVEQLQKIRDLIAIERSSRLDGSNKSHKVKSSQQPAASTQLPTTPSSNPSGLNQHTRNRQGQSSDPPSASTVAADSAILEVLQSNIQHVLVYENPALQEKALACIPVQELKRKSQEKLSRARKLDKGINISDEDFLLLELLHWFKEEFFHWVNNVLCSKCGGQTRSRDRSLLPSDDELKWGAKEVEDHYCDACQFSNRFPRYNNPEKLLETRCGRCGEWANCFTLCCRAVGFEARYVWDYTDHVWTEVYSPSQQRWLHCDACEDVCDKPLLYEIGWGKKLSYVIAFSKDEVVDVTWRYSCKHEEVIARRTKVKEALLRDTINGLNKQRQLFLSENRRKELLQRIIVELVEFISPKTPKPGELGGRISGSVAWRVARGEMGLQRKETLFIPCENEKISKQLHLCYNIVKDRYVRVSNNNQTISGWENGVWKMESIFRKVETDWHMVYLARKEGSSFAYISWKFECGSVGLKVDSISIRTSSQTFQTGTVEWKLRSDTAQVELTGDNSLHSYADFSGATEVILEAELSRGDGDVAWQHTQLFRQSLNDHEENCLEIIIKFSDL
UniProt Q8WVJ2, sequence (Q8WVJ2 whole entry, looked up): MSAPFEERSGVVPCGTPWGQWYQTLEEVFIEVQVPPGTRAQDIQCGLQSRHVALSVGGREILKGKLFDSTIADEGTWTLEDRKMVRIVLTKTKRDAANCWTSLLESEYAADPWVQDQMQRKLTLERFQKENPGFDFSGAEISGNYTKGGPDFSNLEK
UniProt Q9ULX3, sequence (Q9ULX3 whole entry, looked up): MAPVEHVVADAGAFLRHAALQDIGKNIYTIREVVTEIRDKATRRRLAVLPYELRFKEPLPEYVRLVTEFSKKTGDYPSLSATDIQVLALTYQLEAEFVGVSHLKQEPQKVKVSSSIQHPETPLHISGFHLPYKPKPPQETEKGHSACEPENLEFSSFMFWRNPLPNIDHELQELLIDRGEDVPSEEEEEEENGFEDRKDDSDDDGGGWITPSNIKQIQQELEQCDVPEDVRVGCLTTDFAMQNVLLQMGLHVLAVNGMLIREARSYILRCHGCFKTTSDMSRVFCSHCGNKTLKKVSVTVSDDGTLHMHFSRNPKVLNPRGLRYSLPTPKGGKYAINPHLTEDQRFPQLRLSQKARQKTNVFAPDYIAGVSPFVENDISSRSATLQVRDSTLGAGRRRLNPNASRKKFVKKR
UniProt P22059, sequence (P22059 whole entry, looked up): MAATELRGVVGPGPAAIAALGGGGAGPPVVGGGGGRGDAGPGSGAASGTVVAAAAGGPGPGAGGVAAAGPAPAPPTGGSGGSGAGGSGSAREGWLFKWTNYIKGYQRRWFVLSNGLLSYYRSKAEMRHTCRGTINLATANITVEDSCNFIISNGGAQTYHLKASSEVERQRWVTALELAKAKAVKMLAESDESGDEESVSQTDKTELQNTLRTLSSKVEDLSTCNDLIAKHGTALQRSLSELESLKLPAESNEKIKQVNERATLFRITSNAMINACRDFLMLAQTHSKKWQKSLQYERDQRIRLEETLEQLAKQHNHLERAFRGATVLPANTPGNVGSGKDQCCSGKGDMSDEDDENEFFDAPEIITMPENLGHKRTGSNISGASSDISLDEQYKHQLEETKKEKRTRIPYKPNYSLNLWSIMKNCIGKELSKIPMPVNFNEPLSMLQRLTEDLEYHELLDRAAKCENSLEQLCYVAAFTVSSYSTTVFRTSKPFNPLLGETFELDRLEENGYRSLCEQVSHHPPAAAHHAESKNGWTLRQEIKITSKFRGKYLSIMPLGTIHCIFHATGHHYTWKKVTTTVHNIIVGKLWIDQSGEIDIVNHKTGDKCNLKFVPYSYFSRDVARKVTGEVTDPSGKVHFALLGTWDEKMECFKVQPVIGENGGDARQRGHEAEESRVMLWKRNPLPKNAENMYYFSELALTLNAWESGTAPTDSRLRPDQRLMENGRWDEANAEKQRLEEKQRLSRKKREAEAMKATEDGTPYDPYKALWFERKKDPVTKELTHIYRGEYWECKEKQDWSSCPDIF
UniProt O60551, sequence (O60551 whole entry, looked up): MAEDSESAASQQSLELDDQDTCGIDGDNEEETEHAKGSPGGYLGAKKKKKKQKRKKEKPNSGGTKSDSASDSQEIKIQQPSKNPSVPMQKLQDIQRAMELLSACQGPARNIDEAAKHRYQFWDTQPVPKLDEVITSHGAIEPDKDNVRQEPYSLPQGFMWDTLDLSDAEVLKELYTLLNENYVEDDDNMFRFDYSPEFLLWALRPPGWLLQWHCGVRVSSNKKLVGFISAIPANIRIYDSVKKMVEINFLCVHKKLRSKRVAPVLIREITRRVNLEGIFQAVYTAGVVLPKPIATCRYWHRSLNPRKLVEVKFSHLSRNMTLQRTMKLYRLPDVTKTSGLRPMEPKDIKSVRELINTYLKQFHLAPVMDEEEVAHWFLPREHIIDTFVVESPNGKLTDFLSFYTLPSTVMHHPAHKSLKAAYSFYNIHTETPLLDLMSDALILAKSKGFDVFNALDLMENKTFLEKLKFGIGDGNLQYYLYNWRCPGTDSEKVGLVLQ

Target	log2 fold change [1]	log2 fold change (filanesib)	log2 fold change (zotarolimus)	log2 fold change (idasanutlin)	log2 fold change (alisertib)	log2 fold change [2]	log2 fold change (gefitinib)	log2 fold change [3]	log2 fold change (lapatinib)	log2 fold change (pictilisib)
MPHOSPH10 (UniProt O00566)	-0.139	0.561 (active)	0.053	0.271	-0.061	-0.166	0.026	-0.031	0.174	-0.105
OXA1L (UniProt Q15070)	-0.023	-0.123	0.009	-0.029	0.003	-0.186	-0.004	0.053	0.013	0.058
NPEPPS (UniProt P55786)	0.22 (active)	-0.056	0.338 (active)	-0.072	-0.017	0.037	-0.026	0.066	-0.002	-0.001
MKNK1 (UniProt Q9BUB5)	0.021	-0.108	-0.022	-0.075	0.008	-0.021	0.525 (active)	-0.073	0.015	-0.058
OSBP (UniProt P22059)	-0.018	0.009	0.007	-0.019	-0.046	0.086	0.019	-0.009	0	0.004
PACS1 (UniProt Q6VY07)	0.105	0.047	0.008	-0.005	0.006	0.054	0.043	0.002	0.013	0.021
NR2C2AP isoform 2 (UniProt Q86WQ0)	0.101	0.01	-0.014	-0.062	-0.066	-0.034	-0.01	0.093	-0.011	0.08
NAGPA (UniProt Q9UK23)	-0.025	-0.046	-0.099	0.054	-0.069	-0.044	0.001	0.248	0.139	0.134
NDUFA7 (UniProt O95182)	0.003	-0.072	0.005	-0.197	-0.042	-0.147	-0.178	0.013	-0.002	-0.007
NGLY1 (UniProt Q96IV0)	0.02	0.043	-0.012	0.112	-0.064	0.047	0.076	-0.128	0.03	0.045
NDUFB7 (UniProt P17568)	-0.011	-0.023	-0.03	-0.025	-0.051	-0.077	0	0.002	-0.013	-0.066
NDUFA12 (UniProt Q9UI09)	-0.011	-0.071	0.002	-0.213	0.019	-0.167	-0.086	0.056	-0.04	0.023
OSBPL8 (UniProt Q9BZF1)	0.034	0.077	-0.067	-0.016	-0.052	-0.086	0.23	-0.22	0.142	-0.015
NOLC1 isoform 2 (UniProt Q14978)	0.016	0.21	0.015	0.199	-0.112	-0.093	0.041	0.104	0.052	0.056
NMT1 (UniProt P30419)	-0.023	-0.005	0.042	-0.015	-0.056	-0.009	-0.044	0.018	0.03	0.029
NOB1 (UniProt Q9ULX3)	0.16	0.001	0.026	0.068	-0.14	0.044	0.01	-0.13	0.045	-0.042
MRPL34 (UniProt Q9BQ48)	-0.074	0.081	0.072	0.029	-0.089	-0.045	-0.105	-0.164	0.028	-0.102
MRPS6 (UniProt P82932)	0.204	-0.019	0.038	-0.275 (active)	0.029	0.012	-0.051	-0.081	0.035	-0.003
NUDCD2 (UniProt Q8WVJ2)	0.072	-0.016	0.065	0.075	-0.011	0.117	0.083	-0.018	-0.038	0.014
NUP98 (UniProt P52948)	-0.003	0.045	0.009	0.061	0.007	0.047	0.026	-0.057	0.02	0.027
NMT2 (UniProt O60551)	-0.064	-0.018	0.019	-0.062	-0.096	0.082	-0.069	-0.046	-0.047	0.087
NDUFS8 (UniProt O00217)	-0.07	-0.122	-0.003	-0.147	-0.15	-0.069	-0.028	0.081	0.01	0.018
MRPL46 (UniProt Q9H2W6)	-0.019	0.068	0.1	-0.012	-0.063	-0.088	0.005	-0.029	0.082	0.011
MRPS16 (UniProt Q9Y3D3)	-0.102	0.044	0.04	-0.348 (active)	0.02	-0.054	-0.045	-0.011	0.039	-0.03
MRPS9 (UniProt P82933)	0.009	0.007	0.065	-0.16	0.076	-0.021	0.084	0.016	0.096	-0.049
MRFAP1 (UniProt Q9Y605)	0.015	-0.012	-0.018	0.173	-0.435	-0.154	-0.036	0.157	-0.093	-0.01
NA, A0A096LPI6	0.008	-0.044	0.019	-0.014	-0.034	-0.123	0.018	0.074	0.029	-0.02
MTHFS (UniProt P49914)	0.032	-0.023	-0.02	-0.006	-0.065	0.041	0.053	0.052	0.028	0.016
OPA1 isoform 2 (UniProt O60313)	-0.01	-0.118	0.035	-0.105	0.002	-0.249 (active)	-0.002	0.002	0.024	-0.07
